# High-throughput results as filed in PubChem.
# Shown are actives, neighbours in structure and some others; about 12% of the full set was active somewhere.
# m-calpain inh: inhibitors of pig calpain II, primary screen, biochemical, fluorogenic peptide substrate, 1536-well; actives 0.37% (n = 220,000); inhibition, % at 16 µM; purified calpain II, 30 min;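 active = inhibition above about 50%, limit read from the data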
# ROMK mod: ROMK potassium channel modulators, primary screen, cell-based, thallium flux, MLSMR library; ATP-sensitive inward rectifier potassium channel 1 (Homo sapiens), P48048; Tet-inducible ROMK, thallium flux fluorescence; actives lie on both sides; B-score at 10 µM; actives 2% (n = 130,000);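 active = signal ratio slope over the read window, or its plate-corrected B-score, at least 3 SD from the plate mean, either direction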;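 also: B-score of the F/F0 ratio slope over 7 to 12 s after thallium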
# L major viab: Leishmania major promastigote growth inhibition, primary screen | actives 9% (n = 200,000) | inhibition, % at 10 µM | Leishmania major promastigotes, resazurin fluorescence viability; in the data active = inhibition above about 50%;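 also: promastigotes grown with compound for 44 hours at 28 °C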
# Cl transport mod: KCC2 cotransporter modulators, thallium flux, primary screen, cell-based, HEK293 KCC2, FluoZin-2 fluorescence, MLSMR; Solute carrier family 12 member 5 (Homo sapiens), Q9H2X9; KCC2 cells, thallium flux FluoZin-2 fluorescence; B-score of Tl+ flux slope (higher = more flux/activation; lower = inhibition) at 10 µM; actives 2.2% (n = 190,000); AID 1456, 2008;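 active = thallium flux slope and its plate-corrected score both differing from the plate sample mean at a set confidence after two filtering rounds, in either direction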;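 also: slope of fluorescence scaled to starting intensity during 10 to 20 s after thallium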
# Target sequence (Q9H2X9 whole entry, looked up): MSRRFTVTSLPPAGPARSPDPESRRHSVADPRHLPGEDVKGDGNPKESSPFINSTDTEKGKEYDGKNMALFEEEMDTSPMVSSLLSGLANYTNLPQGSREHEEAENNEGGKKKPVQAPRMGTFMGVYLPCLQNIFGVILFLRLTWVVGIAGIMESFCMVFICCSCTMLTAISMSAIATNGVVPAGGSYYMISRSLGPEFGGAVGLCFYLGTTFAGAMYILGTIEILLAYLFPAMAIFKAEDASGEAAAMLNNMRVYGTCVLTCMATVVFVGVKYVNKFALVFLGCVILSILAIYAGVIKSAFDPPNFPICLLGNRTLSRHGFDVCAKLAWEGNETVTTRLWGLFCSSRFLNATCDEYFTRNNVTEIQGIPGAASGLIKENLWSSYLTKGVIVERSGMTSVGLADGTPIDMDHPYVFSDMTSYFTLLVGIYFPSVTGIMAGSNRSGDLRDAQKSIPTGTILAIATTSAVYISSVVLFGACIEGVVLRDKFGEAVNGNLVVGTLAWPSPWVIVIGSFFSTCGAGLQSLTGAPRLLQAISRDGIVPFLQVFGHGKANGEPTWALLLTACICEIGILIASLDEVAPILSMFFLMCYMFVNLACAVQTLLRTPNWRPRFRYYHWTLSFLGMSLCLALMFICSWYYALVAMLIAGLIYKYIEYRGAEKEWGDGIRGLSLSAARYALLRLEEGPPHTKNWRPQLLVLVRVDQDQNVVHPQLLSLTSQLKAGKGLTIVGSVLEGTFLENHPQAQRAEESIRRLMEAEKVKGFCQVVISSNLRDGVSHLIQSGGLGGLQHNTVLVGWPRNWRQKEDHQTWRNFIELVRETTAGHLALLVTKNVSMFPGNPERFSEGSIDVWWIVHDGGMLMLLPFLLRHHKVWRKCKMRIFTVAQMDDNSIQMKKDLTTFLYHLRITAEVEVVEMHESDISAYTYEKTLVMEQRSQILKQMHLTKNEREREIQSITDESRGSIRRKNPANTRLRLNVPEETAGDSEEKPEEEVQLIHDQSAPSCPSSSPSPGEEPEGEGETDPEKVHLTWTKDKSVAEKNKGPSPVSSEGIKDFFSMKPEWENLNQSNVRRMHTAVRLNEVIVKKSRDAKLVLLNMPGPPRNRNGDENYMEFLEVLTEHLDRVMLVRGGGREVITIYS
# WT yeast gro inh: growth inhibition of WT strain, primary screen, mitochondrial fusion inhibitor project, WT and mutant strains, chemical genetic; actives 2.1% (n = 190,000); inhibition, % at 10 µM; mitochondrial fusion phenotypic screen; in the data active = inhibition above about 58%; tested in S. cerevisiae
# Active calls of the source: *; i = inactive; nt = not tested or not shown.
SMILES,m-calpain inh,ROMK mod,L major viab,Cl transport mod,WT yeast gro inh
CNc1sc(C(=O)c2ccc(F)cc2)c(N)c1-c1nc2ccccc2s1,-25,nt,2,9.9*,15
O=C(OC(C(=O)NCC1CCCO1)c1ccc(F)cc1)c1ccco1 (stereo not given),4,0.01,0,1.3,-9
O=C(NNS(=O)(=O)c1ccc(Br)cc1)c1cccs1,-17,-1,-5,-0.1,10
OC(CNCCc1ccc(Cl)cc1)COc1ccc2ccccc2c1 (stereo not given),33,-2.1,83*,0.5,97
CCN1C(=O)N(C(C)=O)C2C1N(C(C)=O)C(=O)N2C(C)=O (stereo not given),0,-0.042,-6,0.061,8
Cc1nc(N2CCN(C)CC2)c2sc(=S)n(-c3ccccc3)c2n1,16,nt,3,0.27,8
COc1ccc2nc(/N=C/c3c(C)[nH]n(-c4ccc(C)cc4C)c3=O)sc2c1,14,nt,0,62*,-9
Cc1cccc(CN2CCN(CCCc3ccccc3)CC2)c1,3,-1.3,96*,-1,35
CC(OC(=O)c1ccc(Cl)c(S(=O)(=O)N2CCc3ccccc32)c1)C(=O)Nc1ncc(Cl)cc1Cl (stereo not given),0,nt,-3,-0.5,15
Cn1c(=O)c2nnn(/N=C(\c3ccccc3)C3CC3)c2n(C)c1=O,44,0.038,76*,nt,7
Cc1ccccc1-c1nnc(SCCC(=O)N2CCOCC2)o1,-21,nt,-8,-1.5,-12
O=C(c1ccccc1Br)N1CCC(c2nc3ccccc3s2)CC1,5,0.61,3,1.2,11
O=C(Nc1ccc2nc(-c3cccnc3)[nH]c2c1)C1CCCCC1,-49,-0.73,68*,0.23,-10
Cc1cccc(OCCCC(=O)Nc2ccc(Br)cc2)c1,-23,nt,-1,nt,9
Cc1ccn2cc(CSc3ccccc3)nc2c1,22,-0.063,71*,-1,60*
Clc1cccc(-c2nc3nc4ccccc4nc3n2Cc2ccccc2)c1,-17,-0.0092,52*,-0.75,-9
O=C(Cc1ccc(Cl)cc1)N/N=C/c1c(Cl)cccc1Cl,15,-0.91,72*,0.019,20
Cc1cc(/C=N/NC(=O)c2ccncc2)c(C)n1-c1cccc(C(F)(F)F)c1,6,nt,nt,0.63,nt
COc1ccc(C2CC(=O)C3=C(C2)Nc2ncnn2C3c2ccccc2C)cc1 (stereo not given),-10,nt,100*,-0.68,10
BrC(=C\c1ccccc1)/C=N/Nc1nc(N2CCOCC2)nc(N2CCOCC2)n1,23,-0.3,86*,1,16
Cc1ccc(N(C)S(=O)(=O)c2cccc(C(=O)Nc3nc4ccccc4[nH]3)c2)cc1,-13,0.27,90*,0.48,30
CCCCc1n[nH]c2c1/C(=N/OCC)CC(C)(C)C2,17,-0.24,nt,-2,nt
Cn1c(C(=O)NCc2cccnc2)cc2sc(Cl)cc21,40,nt,81*,-0.18,-10
CCC(C)(C)n1nnnc1CN1CCN(C(c2ccccc2)c2ccccc2)CC1,28,nt,12,-2.5,31
O=C(Cc1cccs1)N/N=C/C(Cl)=C/c1ccccc1,-13,0.62,4,0.45,2
SMILES,m-calpain inh,ROMK mod,L major viab,Cl transport mod,WT yeast gro inh
COc1ccc(/C=C(/NC(=O)c2ccccc2)c2nc3ccccc3[nH]2)cc1OC,-23,nt,1,-0.06,-2
Fc1cccc(CCN2C(=S)NC[C@@H]2Cc2ccccc2)c1,27,nt,5,-2.4,66*
CC1CN(c2nc3ccccc3cc2-c2ccccc2)CC(C)O1 (stereo not given),-43,nt,38,-0.71,78*
Cc1ccc(C(=O)Oc2cccc(-n3cnnn3)c2)cc1,62*,-0.57,1,-2.1,19
COC(=O)c1ccc2c(c1)NC(=O)C(N1CCOCC1)S2 (stereo not given),3,-0.47,-6,0.13,-21
CC(=O)NS(=O)(=O)c1ccc(NC(=O)CN2C(=O)C3C4C=CC(C4)C3C2=O)cc1 (stereo not given),17,0.57,-1,-0.033,-1
CCn1c(-c2cc(-c3cccc(OC)c3)nc3ccccc23)n[nH]c1=S,-9,0.074,2,2.7*,24
N[C@@H](Cc1ccc(O)cc1)c1nnc([C@H](CCC(=O)O)NC(=O)C2CCNCC2)o1,4,nt,-5,-0.014,-4
CC1CCN(CCOc2cccc(Br)c2)CC1,-6,nt,71*,0.48,-3
O=C(Nc1ccccc1)c1ncoc1-c1ccc(Cl)cc1,-20,nt,nt,-0.42,nt
CC(=O)NC(C)CCc1ccccc1 (stereo not given),0,nt,nt,-0.75,nt
C=CCNC(=O)CSc1nnc(-c2ccccc2Br)n1-c1cccc(C(F)(F)F)c1,-3,0.65,79*,-1.3,-13
Cc1ccc(NC(=S)N(Cc2cccs2)Cc2cc3cc(C)ccc3[nH]c2=O)cc1,-29,-0.082,79*,0.91,14
Cc1ccc(C(=O)CC(=O)c2ccc(C(C)(C)C)cc2)cc1,-29,1.4,-4,0.5,-1
CCN1C(=O)CCCc2ccccc21,11,1.5,-5,-1.1,-8
O=C(COC(=O)CCCOc1ccc(Cl)cc1Cl)Nc1cccc(Cl)c1,21,-1.2,-2,-0.39,70*
Cc1ccsc1C(=O)Nc1cc(C(C)(C)C)nn1-c1ccccc1,21,-1,2,-0.35,-34
FC(F)(F)c1cc(Sc2ccccc2)nc(-c2ccccn2)n1,-8,nt,3,-0.85,65*
CC(C)[C@H](NC(=O)c1ccccc1)C(=O)OCC(=O)N1CC2(C)CC1CC(C)(C)C2 (stereo not given in full),-2,-0.5,53*,-0.72,-12
Cc1cccc(S(=O)(=O)Nc2ccc(-c3cn4ccccc4n3)cc2)c1,-159,nt,5,-2.2,1
O=[N+]([O-])c1ccc(OCC(O)CN2CCN(c3ccccc3F)CC2)cc1 (stereo not given),57*,nt,-1,-0.42,-14
COc1ccc(-c2cc(-c3ccc(OC)cc3)c(C#N)c(SC)n2)cc1,-13,nt,1,0.028,12
Cc1ccc(C(=O)COC(=O)c2ccc(O)cc2)cc1,-12,0.018,-9,nt,-7
COC1=C(Nc2ccc(O)cc2)C(=O)c2ccccc2C1=O,14,-1.3,53*,1.5,22
CCc1sc(C(C2C(=O)CC(C)(C)CC2=O)C2C(=O)CC(C)(C)CC2=O)cc1[N+](=O)[O-],3,-0.53,24,-0.87,15
COc1cnc(NS(=O)(=O)c2ccc(N)cc2)nc1,-5,nt,18,0.029,-6
CCOc1ccc(C(=O)CC(=O)C(=O)NCCc2ccc(OC)c(OC)c2)cc1,-8,-0.61,60*,0.68,9
Cc1ccc(N2C(=O)c3cccc4c([N+](=O)[O-])ccc(c34)C2=O)c2cccnc12,-30,nt,nt,0,nt
COCCN(C(=S)Nc1cc(C)cc(C)c1)C(C)c1cccs1 (stereo not given),37,-1.4,11,-0.91,15
COc1ccc(C(=O)Nc2nc3c(s2)Cc2cc(OC)ccc2-3)cc1,-54,nt,96*,-0.39,3
